Measurements reported in PubChem BioAssay.
The source made the active and inactive calls.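 Rule for the calls, unless noted: active = normalized viability below 100% at a tested concentration; inactive = the rest.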

How the values were obtained:
[1] = liver-stage malaria parasite load reduction – cell-based, known kinase inhibitor set, luminescence, hepatoma host viability (AID 624392; call rule not given here;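 note: infected cells incubated roughly two days before readout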); conditions: Plasmodium liver stage in hepatoma cells, luciferase luminescence, concentration not given here; liver cell % of control: measured here: host liver cell viability; parasite % of control: stronger effect = lower value
[2] = altered dexamethasone sensitivity, NF-kB reporter, cell-based, luciferase, IL-1B stimulus (AID 624486; call rule not given here;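 for percent of negative control (+Dex): 100% = mean signal of vehicle control wells on the plate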); conditions: IL-1B + dexamethasone, luminescence; percent of negative control (+Dex): actives lie on both sides, concentration not given here; z-score: measured here: IL-1B alone, no Dex
[3] = C. elegans survival during P. aeruginosa infection – whole organism (AID 651566; call rule not given here;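 note: tested at 14 µM; sign flipped so higher z means a lower ratio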); conditions: C. elegans killed by P. aeruginosa, survival ratio
[4] = pro-inflammatory signaling induction in mouse macrophages – cell-based, murine, luminescence (AID 652131; call rule not given here); conditions: murine macrophage pro-inflammatory reporter, stronger effect = higher value
[5] = MELAS cybrid and Rieske KO viability enhancers – cell-based, MELAS cybrids, Rieske KO mouse fibroblasts, CellTiter-Glo, primary screen (AID 1508586;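 active = mean z-score across replicates of 1.96 or higher in either the MELAS or the Rieske mutant cell line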;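 note: z relative to plate mean and SD of compound and empty wells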); conditions: low glucose
[6] = drug combination growth inhibition, ovarian cancer – cell-based, oncology-focused library, rucaparib conditional, profiling panel (AID 1508598); conditions: patient-derived ovarian cancer cells, CellTiter-Glo viability, 144 h, stronger effect = lower value
[7] = galactose survival enhancers in mitochondrial complex I cybrids – cell-based, galactose medium, ATP luminescence, primary screen (AID 1645843;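 active = z-score of at least 1.8 in each of two replicates, scored against plate mean and spread of sample wells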;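 note: positive z means more ATP and so rescue of galactose-driven cybrid death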); conditions: complex I mutant cybrid cells, 72 h, stronger effect = higher value
[8] = target: NAD(+) hydrolase SARM1 (Homo sapiens) (UniProt Q6SZW1); assay: blocking NAD cleavage by SARM1 SAM-TIR – cell lysate, NAD-Glo luminescence (AID 1508614;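 active = compound whose remaining NAD level is above about 45 nM, limit read from the data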;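 note: higher remaining NAD means stronger inhibition of SARM1 NADase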); conditions: SAM-TIR HEK293T lysate NADase, at 1 µM, stronger effect = higher value
[9] = MELAS cybrid survival, CellTiter-Glo 48 h, stronger effect = higher value
[10] = Rieske KO mouse fibroblast survival, CellTiter-Glo 72 h
[11] = at 0.000305 µM, OCI-C5x cells, with rucaparib 10 µM, 100% = cells with rucaparib alone
[12] = at 0.000305 µM, OCI-C5x cells, without rucaparib
[13] = at 0.000305 µM, OCI-P5x cells, with rucaparib 20 µM, 100% = cells with rucaparib alone
[14] = at 0.000305 µM, OCI-P5x cells, without rucaparib
[15] = at 0.00122 µM, OCI-C5x cells, with rucaparib 10 µM, 100% = cells with rucaparib alone
[16] = at 0.00122 µM, OCI-C5x cells, without rucaparib
[17] = at 0.00122 µM, OCI-P5x cells, with rucaparib 20 µM, 100% = cells with rucaparib alone
[18] = at 0.00122 µM, OCI-P5x cells, without rucaparib
[19] = at 0.00488 µM, OCI-C5x cells, with rucaparib 10 µM, 100% = cells with rucaparib alone
[20] = at 0.00488 µM, OCI-C5x cells, without rucaparib
[21] = at 0.00488 µM, OCI-P5x cells, with rucaparib 20 µM, 100% = cells with rucaparib alone
[22] = at 0.00488 µM, OCI-P5x cells, without rucaparib
[23] = at 0.0195 µM, OCI-C5x cells, with rucaparib 10 µM, 100% = cells with rucaparib alone
[24] = at 0.0195 µM, OCI-C5x cells, without rucaparib
[25] = at 0.0195 µM, OCI-P5x cells, with rucaparib 20 µM, 100% = cells with rucaparib alone
[26] = at 0.0195 µM, OCI-P5x cells, without rucaparib
[27] = at 0.0781 µM, OCI-C5x cells, with rucaparib 10 µM, 100% = cells with rucaparib alone
[28] = at 0.0781 µM, OCI-C5x cells, without rucaparib
[29] = at 0.0781 µM, OCI-P5x cells, with rucaparib 20 µM, 100% = cells with rucaparib alone
[30] = at 0.0781 µM, OCI-P5x cells, without rucaparib
[31] = at 0.313 µM, OCI-C5x cells, with rucaparib 10 µM, 100% = cells with rucaparib alone
[32] = at 0.313 µM, OCI-C5x cells, without rucaparib
[33] = at 0.313 µM, OCI-P5x cells, with rucaparib 20 µM, 100% = cells with rucaparib alone
[34] = at 0.313 µM, OCI-P5x cells, without rucaparib
[35] = at 1.25 µM, OCI-C5x cells, with rucaparib 10 µM, 100% = cells with rucaparib alone
[36] = at 1.25 µM, OCI-C5x cells, without rucaparib
[37] = at 1.25 µM, OCI-P5x cells, with rucaparib 20 µM, 100% = cells with rucaparib alone
[38] = at 1.25 µM, OCI-P5x cells, without rucaparib
[39] = at 5 µM, OCI-C5x cells, with rucaparib 10 µM, 100% = cells with rucaparib alone
[40] = at 5 µM, OCI-C5x cells, without rucaparib
[41] = at 5 µM, OCI-P5x cells, with rucaparib 20 µM, 100% = cells with rucaparib alone
[42] = at 5 µM, OCI-P5x cells, without rucaparib

Sequence of NAD(+) hydrolase SARM1 (Homo sapiens) (Q6SZW1 whole entry, looked up): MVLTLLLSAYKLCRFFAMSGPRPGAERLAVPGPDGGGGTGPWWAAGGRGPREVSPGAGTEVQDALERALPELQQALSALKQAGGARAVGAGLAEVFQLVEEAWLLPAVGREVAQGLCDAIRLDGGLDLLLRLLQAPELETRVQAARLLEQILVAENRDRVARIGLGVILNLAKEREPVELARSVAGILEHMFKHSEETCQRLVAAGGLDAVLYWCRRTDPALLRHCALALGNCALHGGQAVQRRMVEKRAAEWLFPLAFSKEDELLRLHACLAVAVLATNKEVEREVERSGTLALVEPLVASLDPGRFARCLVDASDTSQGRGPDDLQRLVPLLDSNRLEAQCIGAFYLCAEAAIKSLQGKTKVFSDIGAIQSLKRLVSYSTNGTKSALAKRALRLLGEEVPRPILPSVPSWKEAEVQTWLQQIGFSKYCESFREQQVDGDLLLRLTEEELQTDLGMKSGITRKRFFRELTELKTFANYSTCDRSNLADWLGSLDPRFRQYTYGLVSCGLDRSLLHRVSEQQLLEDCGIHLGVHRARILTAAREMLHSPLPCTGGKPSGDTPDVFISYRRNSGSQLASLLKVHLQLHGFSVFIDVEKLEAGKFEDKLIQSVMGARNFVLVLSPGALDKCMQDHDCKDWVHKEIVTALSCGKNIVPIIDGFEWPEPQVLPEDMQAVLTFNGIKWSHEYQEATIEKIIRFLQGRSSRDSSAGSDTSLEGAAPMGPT

COc1cccc(Nc2nccc(-c3cnn4ncccc34)n2)c1
inactive: parasite % of control [1] 13.4% | z-score [3] 0.695 | z-score [4] -1.68 | z-score [5, 9] 0.875
1.18: z-score [5, 10]
-9.21: z-score [2]
85.6%: liver cell % of control [1]
active: percent of negative control (+Dex) [2] 3%

COC1=C2C[C@H](C)C[C@@H](OC)[C@H](O)[C@H](C)/C=C(\C)[C@H](OC(N)=O)[C@@H](OC)/C=C/C=C(\C)C(=O)NC(=CC1=O)C2=O
active: viability [6, 11] 97.2% | viability [6, 12] 99.7% | viability [6, 17] 93.1% | viability [6, 21] 14.8% | viability [6, 22] 14.2% | viability [6, 23] 29.6% | viability [6, 24] 12.1% | viability [6, 25] 5.75% | viability [6, 26] 4.97% | viability [6, 27] 16.4% | viability [6, 28] 9.53% | viability [6, 29] 5.79% | viability [6, 30] 4.23% | viability [6, 31] 11.1% | viability [6, 32] 7.02% | viability [6, 33] 5.27% | viability [6, 34] 4.3% | viability [6, 35] 9.96% | viability [6, 36] 7.13% | viability [6, 37] 5.24% | viability [6, 38] 3.95% | viability [6, 39] 6.19% | viability [6, 40] 5.94% | viability [6, 41] 4.11% | viability [6, 42] 3.72%
inactive: viability [6, 13] 108% | viability [6, 14] 102% | viability [6, 15] 107% | viability [6, 16] 106% | viability [6, 18] 103% | viability [6, 19] 114% | viability [6, 20] 109%

NC(=O)Cc1ccccc1Oc1nccc(-c2c(-c3ccc(F)cc3)ncn2C2CCNCC2)n1
0.475: z-score [2]
-0.373: z-score [5, 10]
inactive: parasite % of control [1] 160% | percent of negative control (+Dex) [2] 105% | z-score [3] -0.78 | z-score [4] 0.598 | z-score [5, 9] -0.586
110%: liver cell % of control [1]

CCn1nc(C(=O)N2CCCC2)c2c1CCC(N1CCN(c3ccccc3OC)CC1)C2 (configuration not stated)
-0.558: z-score [5, 10]
inactive: z-score [5, 9] -0.423 | z-score [7] -0.48

C[C@H](O[C@H]1OCCN(Cc2n[nH]c(=O)[nH]2)[C@H]1c1ccc(F)cc1)c1cc(C(F)(F)F)cc(C(F)(F)F)c1
active: viability [6, 39] 80.9% | viability [6, 41] 36.6% | viability [6, 42] 97.5%
inactive: viability [6, 11] 106% | viability [6, 12] 113% | viability [6, 13] 100% | viability [6, 14] 105% | viability [6, 15] 111% | viability [6, 16] 113% | viability [6, 17] 109% | viability [6, 18] 105% | viability [6, 19] 122% | viability [6, 20] 123% | viability [6, 21] 110% | viability [6, 22] 114% | viability [6, 23] 108% | viability [6, 24] 114% | viability [6, 25] 115% | viability [6, 26] 112% | viability [6, 27] 117% | viability [6, 28] 125% | viability [6, 29] 117% | viability [6, 30] 117% | viability [6, 31] 116% | viability [6, 32] 130% | viability [6, 33] 112% | viability [6, 34] 119% | viability [6, 35] 120% | viability [6, 36] 144% | viability [6, 37] 117% | viability [6, 38] 113% | viability [6, 40] 147%

COC(=O)Nc1nc2ccc(Sc3ccc(NC(=O)Nc4cc(C(F)(F)F)ccc4F)cc3)cc2[nH]1
-0.175: z-score [2]
136%: liver cell % of control [1]
inactive: parasite % of control [1] 195% | percent of negative control (+Dex) [2] 96.5% | z-score [3] -0.56 | z-score [4] 1.3 | z-score [5, 9] -0.309
-0.32: z-score [5, 10]

CCOC(=S)SSC(=S)OCC
inactive: remaining NAD [8] 10 nM

O=C1[C@H](CC[C@H](O)c2ccc(F)cc2)[C@H](c2ccc(O)cc2)N1c1ccc(F)cc1
active: viability [6, 29] 98% | viability [6, 33] 94.9% | viability [6, 37] 96.5% | viability [6, 38] 96.4%
inactive: viability [6, 11] 109% | viability [6, 12] 121% | viability [6, 13] 106% | viability [6, 14] 117% | viability [6, 15] 107% | viability [6, 16] 117% | viability [6, 17] 107% | viability [6, 18] 114% | viability [6, 19] 111% | viability [6, 20] 114% | viability [6, 21] 101% | viability [6, 22] 112% | viability [6, 23] 109% | viability [6, 24] 118% | viability [6, 25] 104% | viability [6, 26] 106% | viability [6, 27] 107% | viability [6, 28] 108% | viability [6, 30] 102% | viability [6, 31] 111% | viability [6, 32] 111% | viability [6, 34] 104% | viability [6, 35] 126% | viability [6, 36] 111% | viability [6, 39] 128% | viability [6, 40] 103%
